Experimental findings from PubChem BioAssay (NCATS) are described below.

“And” between values parts separate entries of the source, which are not always exact repeats. Equal values may be shown once. Records with an inconclusive call do not appear. The source made the active and inactive calls. Unless noted, calls come from the whole dose curve; as a rule, active = well fitted curve in the direction sought with a large enough effect; inconclusive = small, poorly fitted or top-dose-only effect, or another doubt; inactive = no such curve, though single readings can be large; an effect the other way counts as inactive or inconclusive.

The nature of assay [1]: Cellular Toxicity (caspase-3) SK-N-SH (AID 661).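 Note: 0% = DMSO basal and 100% = 10 µM staurosporine.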 Put shortly:
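Caspase 3/7 activation is measured as a luminescence increase from aminoluciferin released by substrate cleavage in SK-N-SH cells after 16 hr compound treatment; values are AC50 from concentration-response curves.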

The target in assay [2] is Cytochrome P450 3A4 (Homo sapiens) (UniProt P08684). The assay can be described thus: qHTS Assay for Inhibitors and Substrates of Cytochrome P450 3A4 (AID 884). Note: nearly all actives have a fitted effect of over 50% in size. Note: potency is the fitted concentration of half-maximal effect. The method, boiled down: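 20 nM human CYP3A4 with 25 uM Luciferin-PPXE (at KM) in 200 mM KPO4, preincubated 10 min with compound; NADPH regeneration started a 60 min RT reaction. Luciferin detected by luminescence, normalized to 57 uM ketoconazole as full inhibition.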
Sequence of Cytochrome P450 3A4 (Homo sapiens) (P08684 whole entry, looked up): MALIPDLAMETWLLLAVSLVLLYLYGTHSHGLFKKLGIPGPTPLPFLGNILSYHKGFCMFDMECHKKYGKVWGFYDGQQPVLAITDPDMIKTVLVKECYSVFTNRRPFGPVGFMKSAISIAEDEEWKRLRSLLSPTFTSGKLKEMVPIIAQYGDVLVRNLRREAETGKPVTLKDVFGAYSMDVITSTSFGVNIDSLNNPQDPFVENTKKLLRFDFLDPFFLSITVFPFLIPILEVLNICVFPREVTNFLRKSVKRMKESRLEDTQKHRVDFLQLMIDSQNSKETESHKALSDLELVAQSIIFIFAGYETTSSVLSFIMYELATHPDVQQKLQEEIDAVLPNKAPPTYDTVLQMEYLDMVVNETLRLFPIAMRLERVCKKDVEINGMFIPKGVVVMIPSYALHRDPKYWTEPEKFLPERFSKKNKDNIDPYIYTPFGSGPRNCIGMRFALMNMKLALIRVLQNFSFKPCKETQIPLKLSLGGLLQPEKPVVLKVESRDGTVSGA
(In general: qHTS replaces the single test concentration by a dilution series.)

Assay [3] is described as follows: MultiTox-Fluor Cytotoxicity Assay - LYMP1-002 - Dead Cells (AID 960).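 Note: 0% = DMSO and 100% = tetraoctylammonium bromide; nearly all actives have a fitted effect of over 60% in size.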 Put shortly: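 Acute cytotoxicity in a human lymphoblastoid line is scored as rising dead-cell protease signal after 16 hr exposure at 37 C, measured fluorometrically (485/520).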
A short description of assay [4]: Cell Viability - LYMP1-003 - Assay at 24 hr (AID 963).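 Note: plate controls were DMSO only for no effect and tetraoctylammonium bromide positive control for full effect.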 Put shortly:
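Acute toxicity in LYMP1-003 lymphoblastoid cells: 24 hr compound treatment at 37 C, ATP measured with CellTiter-Glo after 30 min at room temperature. AC50 derived by fitting the Hill equation to qHTS titrations.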

A short description of assay [5]: qHTS assay for small molecule antagonists of peroxisome proliferator-activated receptor delta signaling (AID 588535; active = well fitted inhibition curve with a large enough effect in the signal ratio, with a control signal flat, not every such curve was filed as active; the % refers to the signal ratio;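 for max response: cells co-treated with a PPAR-delta agonist as stimulator during compound exposure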). The following applies: HEK293T PPARd-UAS-bla, beta-lactamase FRET ratio, 18 h; 460 nm channel. Put shortly:
(§1)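 Cell-based beta-lactamase assay in antagonist mode: 4000 HEK293T PPAR-delta-UAS-bla cells per well, 5 hr preincubation then 18 hr compound incubation at 37 C. IC50 obtained by Hill equation fitting.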

For assay [6], the target named is Peroxisome proliferator-activated receptor delta (Homo sapiens) (UniProt Q03181). Described as above. Put shortly: as §1
Sequence of Peroxisome proliferator-activated receptor delta (Homo sapiens) (Q03181 whole entry, looked up): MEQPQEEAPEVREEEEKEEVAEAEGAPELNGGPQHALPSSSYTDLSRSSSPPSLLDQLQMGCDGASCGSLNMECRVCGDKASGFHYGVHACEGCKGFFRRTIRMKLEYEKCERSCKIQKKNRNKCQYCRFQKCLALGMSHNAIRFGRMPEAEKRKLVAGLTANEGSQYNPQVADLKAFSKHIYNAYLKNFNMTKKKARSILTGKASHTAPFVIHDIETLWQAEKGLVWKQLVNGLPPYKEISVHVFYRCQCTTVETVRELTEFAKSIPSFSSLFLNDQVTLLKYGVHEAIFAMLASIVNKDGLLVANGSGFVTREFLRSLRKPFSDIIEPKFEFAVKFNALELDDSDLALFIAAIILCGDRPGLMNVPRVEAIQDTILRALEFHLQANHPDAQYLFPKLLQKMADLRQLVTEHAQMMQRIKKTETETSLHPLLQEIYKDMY
Assay [7] has as its target Peroxisome proliferator-activated receptor gamma (Homo sapiens) (UniProt P37231). Description: qHTS assay for small molecule agonists of peroxisome proliferator-activated receptor gamma signaling (AID 588536; active = well fitted curve in the direction sought with a large enough effect in the signal ratio, with a control signal flat, not every such curve was filed as active; the % refers to the signal ratio;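 note: 0% = DMSO basal wells and 100% = rosiglitazone at 2 µM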). The method, boiled down: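 GeneBLAzer PPAR-gamma-UAS-bla HEK293 cells in 1% charcoal/dextran-treated FBS medium were treated 16 h at 37 C with compounds. Beta-lactamase activity was read by CCF4 ratio (460/530 nm). Response was normalized to 2 uM rosiglitazone (100%) and DMSO, then Hill-fitted for EC50 and efficacy.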

For assay [8], the target named is Vitamin D3 receptor (Homo sapiens) (UniProt P11473). Description: qHTS assay for small molecule antagonists of vitamin D receptor signaling (AID 588541; calls by dose curve;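 note: receptor activated by calcitriol during compound treatment; % is set by controls: 0 for no effect and ±100 for the full control effect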). Put shortly: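 Antagonist-mode beta-lactamase reporter assay: HEK293T VDR-UAS-bla cells were exposed to titrated compound alongside 1-alpha,25-dihydroxyvitamin D3 at 3 nM final for 16 h. Values were normalized to the 50 nM agonist control and DMSO basal, with IC50 and efficacy from Hill equation fits.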
Sequence of Vitamin D3 receptor (Homo sapiens) (P11473 whole entry, looked up): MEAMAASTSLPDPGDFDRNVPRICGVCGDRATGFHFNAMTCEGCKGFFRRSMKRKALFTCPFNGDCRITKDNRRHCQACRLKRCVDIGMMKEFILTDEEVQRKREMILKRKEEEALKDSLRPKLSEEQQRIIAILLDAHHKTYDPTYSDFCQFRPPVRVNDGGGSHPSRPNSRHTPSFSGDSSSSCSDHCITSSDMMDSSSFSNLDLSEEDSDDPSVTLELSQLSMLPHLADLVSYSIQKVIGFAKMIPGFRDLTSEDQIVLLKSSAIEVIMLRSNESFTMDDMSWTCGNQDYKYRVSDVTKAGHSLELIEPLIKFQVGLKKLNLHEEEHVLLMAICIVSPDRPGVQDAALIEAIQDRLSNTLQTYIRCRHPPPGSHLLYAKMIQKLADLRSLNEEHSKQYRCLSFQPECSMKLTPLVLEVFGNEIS

The target is the same in assay [9]. The assay can be described thus: qHTS assay for small molecule agonists of vitamin D receptor signaling (AID 588543; calls by dose curve;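 note: 0% = DMSO basal and 100% = reference agonist control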). The method, boiled down: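 Reporter cells (HEK293T, VDR-UAS-bla) were seeded in medium with 2% charcoal-stripped serum and incubated 5 h, then compounds in concentration series were added for 16 h at 37 °C. Stimulation was scaled between DMSO basal and 50 nM 1α,25-dihydroxyvitamin D3.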

Assay [10] deals with Voltage-gated inwardly rectifying potassium channel KCNH2 (Homo sapiens) (UniProt Q12809). The assay can be described thus: qHTS Assay for Small Molecule Inhibitors of the Human hERG Channel Activity (AID 588834).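 Note: top concentration of the series differs between compounds; % is set by controls: 0 for no effect and ±100 for the full control effect; lower thallium flux fluorescence means stronger hERG block; nearly all actives have a fitted effect of over 50% in size.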 Put shortly:
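hERG-BacMam U2OS, 2000 cells/well; 0.7X FluxOR loading 1 hr RT dark; cpd ~10 min 37 °C; stim buffer; FDSS fluorescence 2 min @ 1 s; AC50 Hill fit.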

The nature of assay [11]: qHTS assay for small molecule activators of the p53 signaling pathway (AID 651743; active = well fitted activation curve with a large enough effect in the signal ratio, not every such curve was filed as active; the % refers to the signal ratio; note: % of control where 0% means no effect). The following applies: HCT-116 p53RE-bla, beta-lactamase FRET ratio, 16 h; activation: stronger effect = higher value. Put shortly: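 Screen for p53 pathway agonists uses stably transfected p53RE-bla HCT-116 cells, 4,000 per well, treated 16 h at 37 C with compounds in DMSO.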
Assay [12] is described as follows: qHTS assay for small molecule disruptors of the mitochondrial membrane potential - 1 hr assay (AID 651754; calls by dose curve; note: nearly all actives have a fitted effect of over 35% in size; note: potency is the fitted concentration of half-maximal effect). Put shortly: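 Steps: seed HepG2 cells and let attach overnight; pin-transfer compound or vehicle; incubate 1 hr at 37C; add Mito-MPS dye for 30 min; read two-channel fluorescence for monomer and aggregate forms.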
Assay [13] addresses Tumor necrosis factor (Homo sapiens) (UniProt P01375). The assay can be described thus: qHTS assay to identify small molecules that stimulate Tumor Necrosis Factor-alpha (TNF-alpha) secretion (AID 651757; active = well fitted curve in the direction sought with a large enough effect in the signal ratio; the % refers to the signal ratio; note: 0% is about no effect). The method, boiled down: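 Secreted TNF-alpha from compound-treated THP-1 cells (17 hrs, 37 C) was quantified with a homogeneous time-resolved fluorescence antibody assay.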

The nature of assay [14]: qHTS assay for small molecule activators of the human pregnane X receptor (PXR) signaling pathway (AID 720659; call rule not given here; note: 0% is about no effect).
Assay [15] can be described thus: Cell Viability - NIH 3T3 (AID 541).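 Note: cells exposed to compound for 40 hours; plate controls were DMSO alone for no effect and tamoxifen positive control for full effect; nearly all actives have a fitted effect of over 25% in size.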 The following applies: NIH 3T3 cell viability, qHTS; activity change, negative = cytotoxicity: at 92.2 µM (top of the series). Put shortly: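 AC50 values reflect concentration-dependent loss of intracellular ATP in NIH 3T3 cells after 40 hr treatment in complete culture medium, quantified by luciferase-based luminescence.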
The nature of assay [16]: qHTS assay for small molecule agonists of the antioxidant response element (ARE) signaling pathway (AID 651741; active = well fitted activation curve with a large enough effect in the signal ratio; the % refers to the signal ratio; note: potency is the fitted concentration of half-maximal effect; for activation: % of control where 0% means no effect). Put shortly:
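Seeding 2,000 ARE-bla HepG2 cells per well preceded a 5 h incubation at 37 C/5% CO2 and a 16 h compound exposure at 37 C. Beta-lactamase reporter activity was then quantified by fluorescence after 2 h with LiveBLAzer B/G FRET substrate.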

For assay [17], the target named is Nuclear receptor ROR-gamma (Homo sapiens) (UniProt P51449). The assay can be described thus: qHTS assay for small molecule antagonists of the retinoid-related orphan receptor gamma (ROR-gamma) signaling pathway (AID 651802). Note: nearly all actives have a fitted effect of over 60% in size. Note: potency is the fitted concentration of half-maximal effect. The method, boiled down:
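Antagonism is scored as a fall in luminescence from a RORE-luciferase reporter in CHO cells expressing ROR under a TET-inducible promoter, measured 16hr after doxycycline induction in the presence of compound.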

The nature of assay [18]: Cell Viability - Jurkat (AID 426;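 active = dose-dependent loss of cell ATP signal giving a full or clear fitted curve, ranked by lower potency value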;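 note: potency is the fitted concentration of half-maximal effect; cells exposed to compound for 40 hours at 37 °C before ATP read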). The following applies: qHTS. The method, boiled down:
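Seed 5000 Jurkat E6-1 cells/well; add compound; incubate 40 hr at 37 °C; add CellTiter-Glo; wait 20 min at room temperature; read luminescence. Fit concentration-response with Hill equation for AC50.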

Assay [19] is described as follows: Cell Viability - LYMP2-013 (AID 970).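 Note: cells exposed to compound for 24 h at 37 °C; nearly all actives have a fitted effect of over 55% in size.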 Note: potency is the fitted concentration of half-maximal effect. Put shortly: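 Acute toxicity was measured in human lymphoblastoid cells (2500/well) exposed to compound titrations for 24 hr, with ATP luminescence (CellTiter-Glo) as read-out and AC50 fitted by Hill equation.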
For assay [20], the target named is Thyroid hormone receptor beta (Homo sapiens) (UniProt P10828). The assay can be described thus: qHTS assay for small molecule agonists of thyroid hormone receptor beta signaling (AID 588545; calls by dose curve;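 note: 0% = DMSO only and 100% = 10 nM T3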). The method, boiled down: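 TR-UAS-bla-GripTite HEK 293 cells in medium with 2% charcoal/dextran FBS, 0.1 mM NEAA and 1 mM sodium pyruvate were treated with titrated compounds for 18 hrs at 37 C. Beta-lactamase reporter was read with CCF4 dye (ex 405, em 460/530 nm); EC50 from Hill fits.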
Sequence of Thyroid hormone receptor beta (Homo sapiens) (P10828 whole entry, looked up): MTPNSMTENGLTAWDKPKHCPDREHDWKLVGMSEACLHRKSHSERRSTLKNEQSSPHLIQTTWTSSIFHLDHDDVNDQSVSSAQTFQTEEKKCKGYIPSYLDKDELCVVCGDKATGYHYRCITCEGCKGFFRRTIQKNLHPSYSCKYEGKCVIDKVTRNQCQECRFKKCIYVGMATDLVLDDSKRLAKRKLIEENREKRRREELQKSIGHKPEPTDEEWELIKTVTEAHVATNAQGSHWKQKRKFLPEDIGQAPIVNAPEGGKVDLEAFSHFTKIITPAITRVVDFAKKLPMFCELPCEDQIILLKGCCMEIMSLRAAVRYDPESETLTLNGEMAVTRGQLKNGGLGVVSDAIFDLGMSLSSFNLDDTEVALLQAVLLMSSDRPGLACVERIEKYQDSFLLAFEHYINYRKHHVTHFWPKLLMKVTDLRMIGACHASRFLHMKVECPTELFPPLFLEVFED

Sequence of Nuclear receptor ROR-gamma (Homo sapiens) (P51449 whole entry, looked up): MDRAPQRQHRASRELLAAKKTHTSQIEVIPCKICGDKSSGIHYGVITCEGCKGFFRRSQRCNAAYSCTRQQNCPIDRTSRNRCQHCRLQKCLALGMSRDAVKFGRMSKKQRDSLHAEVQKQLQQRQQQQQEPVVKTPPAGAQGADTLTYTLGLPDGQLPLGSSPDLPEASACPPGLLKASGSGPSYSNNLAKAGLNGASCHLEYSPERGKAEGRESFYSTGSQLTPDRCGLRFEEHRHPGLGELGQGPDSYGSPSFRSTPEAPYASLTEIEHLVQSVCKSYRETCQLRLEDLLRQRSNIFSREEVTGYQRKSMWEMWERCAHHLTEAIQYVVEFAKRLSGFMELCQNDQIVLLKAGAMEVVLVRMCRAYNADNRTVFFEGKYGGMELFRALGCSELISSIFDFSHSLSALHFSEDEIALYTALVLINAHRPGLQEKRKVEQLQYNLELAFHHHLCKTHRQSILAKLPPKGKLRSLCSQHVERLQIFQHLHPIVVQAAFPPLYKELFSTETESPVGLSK
Sequence of Peroxisome proliferator-activated receptor gamma (Homo sapiens) (P37231 whole entry, looked up): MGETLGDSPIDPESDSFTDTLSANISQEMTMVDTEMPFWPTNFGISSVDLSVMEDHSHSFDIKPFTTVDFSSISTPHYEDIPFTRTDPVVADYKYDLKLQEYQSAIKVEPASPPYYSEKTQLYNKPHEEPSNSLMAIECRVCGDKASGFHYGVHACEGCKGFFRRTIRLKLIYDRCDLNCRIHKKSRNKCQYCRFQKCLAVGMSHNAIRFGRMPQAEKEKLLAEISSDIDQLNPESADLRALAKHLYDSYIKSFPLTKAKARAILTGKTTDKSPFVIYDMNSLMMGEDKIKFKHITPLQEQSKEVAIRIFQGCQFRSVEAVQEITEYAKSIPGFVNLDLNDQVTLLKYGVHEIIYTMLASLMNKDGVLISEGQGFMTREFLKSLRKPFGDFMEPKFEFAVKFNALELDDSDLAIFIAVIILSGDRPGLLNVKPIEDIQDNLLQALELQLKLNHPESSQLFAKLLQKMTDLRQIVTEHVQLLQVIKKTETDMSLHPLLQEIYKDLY
Sequence of Voltage-gated inwardly rectifying potassium channel KCNH2 (Homo sapiens) (Q12809 whole entry, looked up): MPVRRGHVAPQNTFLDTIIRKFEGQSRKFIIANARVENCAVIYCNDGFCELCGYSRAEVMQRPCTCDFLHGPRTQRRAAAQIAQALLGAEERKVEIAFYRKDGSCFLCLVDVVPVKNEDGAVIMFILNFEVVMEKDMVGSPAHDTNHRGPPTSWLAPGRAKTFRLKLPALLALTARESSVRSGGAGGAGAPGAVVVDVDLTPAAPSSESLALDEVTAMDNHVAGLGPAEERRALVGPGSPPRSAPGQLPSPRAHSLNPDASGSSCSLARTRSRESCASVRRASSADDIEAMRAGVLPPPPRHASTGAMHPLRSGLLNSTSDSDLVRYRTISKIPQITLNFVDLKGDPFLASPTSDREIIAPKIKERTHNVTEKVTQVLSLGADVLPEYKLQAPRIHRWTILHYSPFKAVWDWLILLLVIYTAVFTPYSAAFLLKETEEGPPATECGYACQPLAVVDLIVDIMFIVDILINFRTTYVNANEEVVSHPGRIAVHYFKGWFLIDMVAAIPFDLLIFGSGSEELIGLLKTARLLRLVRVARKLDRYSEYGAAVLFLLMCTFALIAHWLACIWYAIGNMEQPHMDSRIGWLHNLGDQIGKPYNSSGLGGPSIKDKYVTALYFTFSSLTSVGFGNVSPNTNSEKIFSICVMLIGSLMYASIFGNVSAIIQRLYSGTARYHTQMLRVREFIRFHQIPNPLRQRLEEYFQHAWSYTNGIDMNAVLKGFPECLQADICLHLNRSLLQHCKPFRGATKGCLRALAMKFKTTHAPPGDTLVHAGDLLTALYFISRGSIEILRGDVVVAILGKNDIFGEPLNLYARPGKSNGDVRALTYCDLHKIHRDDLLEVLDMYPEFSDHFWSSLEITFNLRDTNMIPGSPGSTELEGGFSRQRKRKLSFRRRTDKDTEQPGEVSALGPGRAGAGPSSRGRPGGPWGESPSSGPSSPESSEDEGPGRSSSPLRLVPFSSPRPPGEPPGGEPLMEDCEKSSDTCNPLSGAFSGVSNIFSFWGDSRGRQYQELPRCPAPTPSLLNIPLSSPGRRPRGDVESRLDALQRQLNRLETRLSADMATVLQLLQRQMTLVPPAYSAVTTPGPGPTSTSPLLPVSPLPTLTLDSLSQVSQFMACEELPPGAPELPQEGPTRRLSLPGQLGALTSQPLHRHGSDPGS
Sequence of Tumor necrosis factor (Homo sapiens) (P01375 whole entry, looked up): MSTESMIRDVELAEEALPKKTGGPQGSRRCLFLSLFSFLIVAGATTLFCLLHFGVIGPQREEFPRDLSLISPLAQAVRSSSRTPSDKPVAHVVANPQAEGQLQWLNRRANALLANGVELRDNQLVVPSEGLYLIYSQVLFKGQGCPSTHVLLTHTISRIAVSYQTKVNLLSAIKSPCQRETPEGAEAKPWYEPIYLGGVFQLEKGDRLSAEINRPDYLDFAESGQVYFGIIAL

With `O=CC(=O)c1ccccc1`, the call in assay [1], in assay [6], in [7] and in [14] was inactive. For the same molecule, the Potency entry in assay [2], in [3], in assay [4], in [8], in assay [9] and in assay [10] was “inactive” in each case. Further, the Potency entry in assay [12] and in assay [13] was “inactive” in each case. In [5], the max response came out at 7.18%. Also, the activation in [11] is -5.31% (inactive).
As to `O=C(OCC1CO1)C1CCCCC1C(=O)OCC1CO1` (stereo not given), the activity change, negative = cytotoxicity in assay [15] was -15% (inactive). Besides, the result in [1] and in [14] was inactive. The Potency result in assay [4], in assay [10], in [12], in [13] and in assay [17] was “inactive” throughout. In addition, the Potency in assay [16] was 42.2 µM (active).
In the case of `CCN(CC)c1ccc(N)cc1`, the Potency in assay [18] is 44 µM (active); in assay [16], 37.6 µM (active); in assay [12], 29.8 µM (active); in [17] it was 37.6 µM (active). Moreover, the activity change, negative = cytotoxicity in assay [15] was -96.6% (active). The Potency result in assay [3], in assay [4], in assay [8] and in [9] was “inactive” each time. In assay [11], the activation was 11.7% (inactive).
On to `Oc1cc2c(cc1O)[C@H]1c3ccc(O)c(O)c3OC[C@@]1(O)C2`, for which the Potency in assay [18] was 35.9 µM (active); in assay [19], 31.6 µM (active); in [16] it was 66.8 µM (active); in [17] it was 11.9 µM (active). For the same molecule, the activity change, negative = cytotoxicity in assay [15] is -89.3% (active). The call in assay [1], in assay [7] and in assay [14] was inactive. The Potency result in assay [3], in assay [20] and in [12] was “inactive” in each case.
On to `Cc1ccccc1OCC1CO1` (stereo not given), for which the activity change, negative = cytotoxicity in assay [15] is -29.7% (inactive). The Potency result in assay [2], in assay [3], in assay [19], in assay [8], in assay [9] and in assay [10] was “inactive” throughout. In addition, the Potency result in assay [16], in assay [12], in assay [13] and in assay [17] was “inactive” throughout. Also, the molecule was classed as inactive in [7] and in [14]. Further, the activation in [11] was -0.32% (inactive).
Turning to `O=C(Cl)c1ccc([N+](=O)[O-])cc1`, in assay [18], the Potency was > 92 µM (inactive). Also, the activity change, negative = cytotoxicity in assay [15] was -20% (inactive). Further, the Potency entry in assay [2], in assay [3], in assay [4], in assay [19], in assay [20] and in [10] was “inactive” throughout. Moreover, the Potency result in [16], in assay [12], in assay [13] and in assay [17] was “inactive” each time. Moreover, the max response in assay [5] came out at 8.99%. Also, the result in [6], in [7] and in assay [14] was inactive.
As for `O=[N+]([O-])c1cc(N(CCO)CCO)ccc1NCCO`, the call in assay [1], in assay [6] and in [14] was inactive. For the same molecule, the Potency result in assay [2], in [3], in [4], in [8], in [9] and in [20] was “inactive” each time. In addition, the Potency result in assay [10], in [16], in assay [12] and in [17] was “inactive” in each case. The max response in [5] was 25% and 8.06%. Further, in [11], the activation was -5.39% (inactive) and -4.71% (inactive).
Take `Cc1ccc(O)c(N)c1`: the activity change, negative = cytotoxicity in assay [15] is -124% (active). The outcome in [1] and in assay [6] was inactive. Besides, the Potency entry in assay [2], in assay [3], in assay [20] and in [10] was “inactive” each time. For the same molecule, the max response in [5] is -35.8%. The values for the Potency in [16] and in assay [12] were 16.8 µM (active) and 29.8 µM (active), respectively. In addition, the activation in assay [11] was 2.36% (inactive).
For `Nc1ccc(-c2ccc(N)c(O)c2)cc1O`, in assay [18], the Potency is 32.3 µM (active). Further, the activity change, negative = cytotoxicity in [15] was -88.2% (active). Moreover, the call in assay [1] and in [14] was inactive. For the same molecule, the Potency entry in assay [3], in assay [19], in assay [8], in [9], in [10] and in assay [12] was “inactive” each time. Besides, the Potency result in assay [17] is “inactive”. Besides, the activation in assay [11] is 2.61% (inactive).
As to `Cc1cc2nc(N)sc2cc1C`, the molecule was called inactive in assay [1] and in [7]. The Potency in assay [2] is 15.8 µM (active). Moreover, the Potency entry in assay [3], in assay [4], in [8], in assay [9], in assay [20] and in assay [10] was “inactive” throughout. Besides, the Potency entry in assay [12], in assay [13] and in [17] was “inactive” each time. For the same molecule, in assay [11], the activation was -2.08% (inactive).
